Among all 310,000 compounds or so, about 18,000 (5.8%) were called active. Roughly 22% stayed inconclusive and do not appear here. For the sample, actives were picked, then their nearest neighbours and some compounds at random. Unmarked numbers belong to inactive results. Calls follow the shape of the dose curve; as a rule, active = well fitted inhibition curve with a large enough effect; inconclusive = small, poorly fitted or top-dose-only effect, or another doubt; inactive = no such curve, though single readings can be large or run the other way.
Experiment: Primary qHTS for delayed death inhibitors of the malarial parasite plastid, 48 hour incubation
Conditions: P. falciparum luciferase growth in erythrocytes; series mostly up to 28.7 µM; activity change, negative = inhibition: at the top concentration
Summary of the method: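 Growth was read as firefly luciferase luminescence after a 48 h, 37 C, 5% CO2 exposure of compounds to reporter-bearing P. falciparum cultures (0.1% parasitemia, 2% hematocrit final) in Albumax-supplemented RPMI 1640.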
% is scaled to controls: 0 for no effect and ±100 for the full control effect; potency is read from the fitted curve at half-maximal effect.

Row | SMILES | activity change, negative = inhibition | Potency
1 | O=C(O)c1cccc(S(=O)(=O)N2CC=C(c3ccccc3)CC2)c1 | -23.1% | 
2 | O=C(Oc1cccc(C(=S)N2CCOCC2)c1)c1cccc(Cl)c1 | 10.5% | 
3 | COCC(C)OC(=O)c1c(N)n(CCCN2CCOCC2)c2nc3ccccc3nc12 (stereo not given) | -7.36% | 
4 | Cc1ccc(NS(=O)(=O)c2ccc(C(C)(C)C)cc2)cn1 | -7.91% | 
5 | CC(=O)c1c(C)n(-c2ccc(N(C)C)cc2)c2ccc(OCC(N)=O)cc12 |  | 11.7 µM (active)
6 | COc1ccc(S(=O)(=O)NCc2ccc(C(=O)N3CCC4(CC3)OCCO4)cc2)cc1 | 1.88% | 
7 | Cn1c(CCNS(=O)(=O)c2ccc(F)cc2)nnc1SCc1cccnc1 | -12.3% | 
8 | CC(O)c1nc2ccccc2n1Cc1ccc([N+](=O)[O-])cc1 (stereo not given) | -3.37% | 
9 | CCc1ccc2c(c1)C(c1ccc([N+](=O)[O-])cc1)=NNC(c1ccccc1)=N2 | 4.15% | 
10 | Cc1c(C)c2ccc(OCC(=O)N3CCN(c4cccc(Cl)c4)CC3)cc2oc1=O | 11.4% | 
11 | CCc1ccc2c(c1)C1(NN=C(c3ccccc3)S1)C(=O)N2 (stereo not given) |  | 3.7 µM (active)
12 | COc1cccc(-c2cc3nc4c(c(N5CCC6(CC5)OCCO6)n3n2)CCCC4)c1 |  | 2.94 µM (active)
13 | CCCC(NC(=O)c1ccccc1)c1nc2ccccc2n1Cc1ccc(C(=O)OC)o1 (stereo not given) |  | 13.1 µM (active)
14 | CCN(CC(=O)Nc1ccccc1OC)C(=O)CC1CC2CCC1C2 (stereo not given) | -19% | 
15 | COc1cccc(-c2nnc(SCCOc3ccc4c(C)cc(=O)oc4c3)o2)c1 | 40.1% | 
16 | Cc1ccc(NC(=O)c2cccs2)cc1S(=O)(=O)N(C)C | 6.38% | 
17 | O=c1cc(O)c(-c2cccc(C(F)(F)F)c2)c(Cl)[nH]1 | 9.62% | 
18 | CCC(=O)Nc1c(S(=O)(=O)c2ccccc2)c2nc3ccccc3nc2n1Cc1ccccc1 | -9.82% | 
19 | Cc1ccccc1C(=O)N1CCC(C(=O)Oc2ccc(C#N)cc2)CC1 | 10% | 
20 | O=C1c2ccccc2S(=O)(=O)N1CC(O)Cn1c2ccccc2c2ccccc21 (stereo not given) | -9.89% | 
21 | Cc1cc(=O)oc2cc(OCCC[n+]3ccccc3)ccc12 |  | 5.22 µM (active)
22 | CCOC(=O)c1c(C)oc2ccc(OCC(=O)N(CC)CC)cc12 | -5.17% | 
23 | O=C(c1ccc(Br)o1)N1CCN(CCOc2ccccc2)CC1 | 2.93% | 
24 | N#C[C@]1(S(=O)(=O)c2ccccc2)C[C@@H]2ON=C(c3cccc(Br)c3)[C@@H]2C1 | -5.53% | 
25 | Cc1ccccc1/C=C\c1nc(O)c([N+](=O)[O-])c(=O)[nH]1 | -10.1% [at 0.00184 µM] | 

Row | SMILES | activity change, negative = inhibition | Potency
26 | CC1(C)O[C@H]2CC(=O)OCC23[C@H]2CC[C@@]4(C)[C@H](c5ccoc5)OC(=O)[C@H]5O[C@]54[C@]2(C)C(=O)C[C@@H]13 (stereo not given in full) | -1.57% | 
27 | OC(Cn1c2ccccc2c2ccccc21)C[n+]1ccccc1 (stereo not given) |  | 7.38 µM (active)
28 | O=C(/C=C/c1cccs1)c1cc(Cl)ccc1OC(=O)N1CCOCC1 |  | 10.4 µM (active)
29 | O=C(Cn1nc(CNc2ccc(Cl)cc2)[n+]2c1CCCCC2)c1ccc(Cl)cc1 |  | 1.04 µM (active)
30 | Cc1ccc(NC(=O)CNCc2ccccn2)cc1S(=O)(=O)N(C)C |  | 16.5 µM (active)
31 | Cc1ccc(C)c(NC(=O)c2cc(-c3cc(C)cc(C)c3O)n[nH]2)c1 | -16% [at 0.00184 µM] | 
32 | Cc1cc(=O)oc2ccc(OCC(=O)O)cc12 | -2.39% | 
33 | Cc1ccc(C(=O)Nc2ccc(C)c(S(=O)(=O)N(C)C)c2)s1 | 241% | 
34 | O=C(Nc1ccccc1Cl)NC1(C(=O)N2CCOCC2)CCCCC1 | -1.75% | 
35 | O=C(NC1CCCCC1)c1ccc(-c2ccc(Cl)cc2)o1 | 129% | 
36 | CC(C)C[C@H](NC(=O)C1CCC(CNC(=O)[C@@H]2CCCN2C(=O)OC(C)(C)C)CC1)C(=O)O (stereo not given in full) | 5.48% | 
37 | O=C(Cn1ncc(N2CCCC2)c(Br)c1=O)c1ccc(Cl)cc1 | 94.5% | 
38 | Cc1cccc(NC(=O)COC(=O)CCc2ccccc2)c1C | 20.4% | 
39 | O=C(CN(C(=O)CNC(=O)c1cccs1)c1cccc(F)c1)NC1CCCCC1 | -4.17% | 
40 | O=c1[nH]c(/C=C\c2cccc(C(F)(F)F)c2)nc(O)c1[N+](=O)[O-] |  | 9.28 µM (active)
41 | CCOC(=O)c1c(N)n(Cc2ccccc2)c2nc3ccccc3nc12 |  | 9.28 µM (active)
42 | Cn1ccnc1SCC(=O)Nc1ccc2c(c1)OCCO2 | 67.6% | 
43 | CC(=O)c1ccc2c(c1)c1ccccc1n2CC(C)C | -5.48% | 
44 | CC(C)c1ccc(S(=O)(=O)NC2CCCC2)cc1 | 21.3% | 
45 | COC(=O)c1ccc(NCC(=O)N2CCCCCC2)cc1 | 190% | 
46 | CCCn1c(C(Cc2ccccc2)NC(=O)COC)nc2ccccc21 (stereo not given) | -6.33% | 
47 | COc1ccc(CNC(=O)C(=O)N2CCC3(CC2)OCCN3S(=O)(=O)c2ccc(C)cc2)cc1 | 5.34% | 
48 | O=C(c1cccs1)N1CCN(C(=O)N2CCOCC2)CC1 | 16.9% | 
49 | CC(=O)c1c(C)n(-c2ccc(C)cc2)c2ccc(O)cc12 | 15.2% | 
50 | O=C1Nc2ccccc2C12Nc1ccccc1S2 (stereo not given) | -8.82% | 
